Screening results from PubChem.
G9a block: inhibitors of human histone lysine methyltransferase G9a; Q96KQ7; G9a H3K9 monomethylation, AlphaScreen, 2 h; Potency, µM (titrated, usually from 102 µM), usual class: inhibitors; 350,000 tested, 8.8% active; further: nearly all actives have a fitted effect of over 75% in size
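Compounds were preincubated with 20 nM G9a for 15 min, after which biotinylated H3K9 peptide (500 nM) and SAM (20 uM) started a 2 h room-temperature reaction. Monomethylated product was quantified by antibody-based AlphaScreen chemiluminescence.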
GRP78 ERSR act: inducers of ER stress response in human glioma cells | Potency, µM, most hits filed as activators | 420,000 tested, 0.02% active | U87-MG GRP78 promoter luciferase reporter, 16 h; further: series mostly up to about 76 µM; nearly all actives have a fitted effect of over 35% in size
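Stably transfected U87-MG glioma cells carrying a GRP78-based luciferase sensor; 16 h compound incubation. Luminescence end-point read 10 min after Bright-Glo addition at room temperature.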
Sfp inh: inhibitors of Bacillus subtilis Sfp phosphopantetheinyl transferase; Potency, µM, most hits filed as inhibitors; Biochemical Sfp PPTase activity, qHTS; 310,000 tested, 3.5% active;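 further: the enzyme is Sfp with the accession as filed and its product quenches rhodamine fluorescence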
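Reaction rates are the 30-min fluorescence difference (ex 525, em 598 nm) in wells containing 15 nM Sfp, 5 uM rhodamine-CoA and 12.5 uM BHQ-2-YbbR at pH 7.6 with 10 mM MgCl2.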
VDR inhibitor: vitamin D3 receptor (human) inhibition; AID 504847; 400,000 tested, 0.93% active; VDR-SRC2-3 peptide fluorescence polarization, 2 h; Potency, µM, actives largely listed as inhibitors
Target sequence (P11473 whole entry, looked up): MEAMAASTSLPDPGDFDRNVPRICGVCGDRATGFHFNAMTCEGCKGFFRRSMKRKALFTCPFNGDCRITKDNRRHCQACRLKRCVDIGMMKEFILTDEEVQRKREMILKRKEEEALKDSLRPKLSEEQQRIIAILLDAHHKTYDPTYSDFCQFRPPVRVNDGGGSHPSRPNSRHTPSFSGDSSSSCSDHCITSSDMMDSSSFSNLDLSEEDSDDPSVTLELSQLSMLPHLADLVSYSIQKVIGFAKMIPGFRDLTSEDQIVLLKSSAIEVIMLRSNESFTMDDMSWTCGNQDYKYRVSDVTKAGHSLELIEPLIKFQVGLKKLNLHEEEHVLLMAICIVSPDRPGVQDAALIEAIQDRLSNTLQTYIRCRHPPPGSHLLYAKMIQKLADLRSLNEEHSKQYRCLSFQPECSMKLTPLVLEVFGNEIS
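The screen uses fluorescence polarization to detect compounds that interfere with recruitment of the SRC2-3 coactivator peptide to VDR; plates are read after 2 h at room temperature.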
ALOX12 inh: ALOX12 (human) lipoxygenase inhibition | purified 12hLO, xylenol orange hydroperoxide absorbance | Potency, µM (top dose mostly 108 µM), most hits filed as inhibitors | 580,000 tested, 1.1% active
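Purified human 12hLO (150 nM final) in 25 mM Hepes, 0.01% Triton X-100, pH 7.0 was preincubated 15 min at room temperature with compound. Then 40 uM arachidonic acid was added, 30 min. Hydroperoxide was read by Fe-XO absorbance ratio 573/405 nm.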
Of the large screens only hits and unclear results are named; the others gave an inactive call. This is one part of a sample in which hits are shown more often than they occur. The call rests on the fitted dose curve; in most records, active means well fitted curve in the direction sought with a large enough effect; inconclusive means small, poorly fitted or top-dose-only effect, or another doubt; inactive means no such curve, though single readings can be large; an effect the other way counts as inactive or inconclusive.

Cc1ccc2c(c1C)-c1c(ccc(C)c1C)C(=O)C2=O	VDR inhibitor inconclusive, ALOX12 inh inconclusive (no result: G9a block, Sfp inh)
Cc1ccc(/C=C/c2nc3ccccc3[nH]2)o1	G9a block 11µM, Sfp inh 5µM, ALOX12 inh inconclusive
CCOC(=O)c1ccc(N2C(=O)c3n[nH]c(-c4ccco4)c3C2c2ccccc2OC)cc1 (stereo not given)	G9a block 13µM (no result: Sfp inh)
COc1cccc(OC)c1OCCCN1CCOCC1	G9a block inconclusive, ALOX12 inh inconclusive
CCCOc1ccc(-c2nc(C#N)c(NCCN(C)C)o2)cc1	none (no result: G9a block, GRP78 ERSR act, Sfp inh, VDR inhibitor)
CCOC(=O)C1CCCCN1Cc1ccc(-c2ccccc2)cc1 (stereo not given)	G9a block inconclusive, ALOX12 inh inconclusive
CCOC(=O)/C=C1\Nc2ccccc2OC1=O	Sfp inh 50µM, ALOX12 inh inconclusive
CCCC[C@@H]1CNC(=S)N1CC1CCCCC1	ALOX12 inh 50µM
CC(C)CCC(CCN1CCOCC1)c1ccc2c(c1)OCO2 (stereo not given)	G9a block 45µM, Sfp inh 79µM, ALOX12 inh inconclusive
Cc1cc(C)n(CC(=O)N2c3ccccc3Sc3ccc(C(F)(F)F)cc32)n1	none
CCOC(=O)C1CCN(S(=O)(=O)CCNC(=O)c2ccccc2)CC1	none (no result: Sfp inh)
CCCOc1ccccc1NC(=O)CCc1c(C)c2ccc(OC)cc2oc1=O	none (no result: G9a block, GRP78 ERSR act, Sfp inh, VDR inhibitor)
Nc1ccc(C(=O)Nc2cccc3ncccc23)cc1	none
COC(=O)C1=C(C)N(c2cccc(C)c2)C(=O)/C1=C\c1cccs1	G9a block 11µM
Cc1ccc(S(=O)(=O)n2nc(C)c(Br)c2C)c(C)c1C	G9a block 71µM
COC(=O)C1C(c2ccc(OC)c(OC)c2)NC(c2ccc(OC)c(OC)c2)C(C(=O)OC)S1(=O)=O (stereo not given)	Sfp inh inconclusive
Cc1nc2nc(C)c(NS(=O)(=O)c3ccc(CC(C)C)cc3)c(=O)n2[nH]1	G9a block 40µM
CC[N+](CC)(CC#Cc1ccccc1)CC(=O)OC	none (no result: G9a block, GRP78 ERSR act, Sfp inh, VDR inhibitor)
COc1ccc(-c2nc(C#N)c(NCc3ccco3)o2)cc1	G9a block 44.7µM, ALOX12 inh inconclusive
CCOC(=O)N1CCc2c(sc(NC(C)=O)c2C(N)=O)C1	none (no result: G9a block, Sfp inh)
NC(=S)c1ccc[n+]([O-])c1	VDR inhibitor 50µM, ALOX12 inh inconclusive (no result: G9a block, Sfp inh)
O[C@@H]1COC(Nc2ccc(N=Nc3ccccc3)cc2)C[C@@H]1O (stereo not given in full)	G9a block 45µM
Cc1ccccc1/C=N/N1C(=O)CSC1=S	G9a block inconclusive
Cc1occc1C(=O)NCc1ccc2c(c1)OCO2	ALOX12 inh inconclusive
O=C(Nc1ccc(S(=O)(=O)NCc2ccco2)cc1)c1cccc(F)c1	G9a block 56µM
COc1ccc(CCN2C(=O)c3ccccc3NC2c2cc(Cl)c(O)c(OC)c2)cc1 (stereo not given)	G9a block 71µM
S=C(c1ccc2c(c1)OCO2)N1CCOCC1	G9a block 32µM
CCN(CC)S(=O)(=O)c1cc(NC(=O)COC(=O)c2cc(C)nc3ccccc23)ccc1C	none (no result: G9a block, GRP78 ERSR act, Sfp inh, VDR inhibitor)
COc1ccc(-c2nnc3n2-c2ccccc2SC3)cc1OC	G9a block inconclusive, Sfp inh 79µM, ALOX12 inh inconclusive
Cn1c(NC(=O)/C=C/c2ccco2)cc(=O)n(C)c1=O	G9a block inconclusive, Sfp inh 56µM
COc1ccc(C(=O)Nc2nnc(C(C)C)s2)cc1OC	none (no result: Sfp inh)
c1ccc2c(NCCCN3CCOCC3)c3ccccc3nc2c1	G9a block 50.1µM (no result: GRP78 ERSR act, VDR inhibitor)
COc1ccc(-c2cc(C)no2)cc1S(=O)(=O)NCc1ccco1	G9a block inconclusive (no result: Sfp inh)
CCS(=O)(=O)Nc1ccc(C2(C(=O)NC(C)c3ccccc3)CCCCC2)cc1 (stereo not given)	none (no result: G9a block, GRP78 ERSR act, Sfp inh, VDR inhibitor)
Nc1cc(=O)[nH]c(SCC(=O)c2ccc(O)cc2O)n1	none
COc1ccc(N=C2S/C(=C\c3ccc(Cl)c([N+](=O)[O-])c3)C(=O)N2CCN(C)C)cc1	G9a block inconclusive, Sfp inh 40µM, VDR inhibitor inconclusive
CCOc1ccccc1C(=O)Nc1cc(-c2nc3cccnc3s2)ccc1C	G9a block 10µM (no result: GRP78 ERSR act, Sfp inh)
Cc1c(F)cccc1NC(=O)c1nn(C)c(=O)c2ccccc12	none (no result: G9a block, GRP78 ERSR act, Sfp inh, VDR inhibitor)
O=S(=O)(NC1CCSc2c(F)cccc21)c1cccc(Cl)c1 (stereo not given)	none (no result: G9a block, GRP78 ERSR act, Sfp inh, VDR inhibitor)
O=C(N/N=C/c1ccc([N+](=O)[O-])o1)C1CCCC1	none
